Inconclusive results are not listed. Where a call stands in place of a potency, no number is given. Activity calls are given as the source filed them. The call rests on the fitted dose curve; in most records, active means well fitted curve in the direction sought with a large enough effect in the repeat runs; inconclusive means weak or mixed curves; inactive means no such curve, though single readings can be large; an effect the other way counts as inactive or inconclusive.
Assay: qHTS RealTime-Glo MT Cell Viability Assay in HepG2 cells - 0 hour (AID 1224889); further: nearly all actives have a fitted effect of over 50% in size; further: potency means the concentration at half of the fitted maximal effect
Conditions: RealTime-Glo luminescence; series mostly up to 76.8 µM
Procedure, shortened: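 Compound treatment began 5 h after plating HepG2 cells (600/well) with NanoLuc luciferase and prosubstrate. Plates stayed at 37 C for 40 h; luminescence was captured at six time points, 0 h through 40 h.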

Row | SMILES | Potency
1 | CCCCCCCCCCCCCCCCCCN(C)C | inactive
2 | C=CCOCC(O)CCl (centres undefined) | inactive
3 | CCOC(=O)CCc1ccccc1 | inactive
4 | Nc1cc(C(=O)O)ccc1Cl | inactive
5 | c1ccccc1 | inactive
6 | FC(F)(F)c1ccc(Cl)cc1Cl | inactive
7 | CC(C)(C)c1ccc(C=O)cc1 | inactive
8 | O=C(O)c1ccccc1C(=O)OCc1ccccc1 | inactive
9 | COc1cc([N+](=O)[O-])ccc1N | inactive
10 | C[C@@H]1C[C@H]2[C@@H]3C[C@H](F)C4=CC(=O)C=C[C@]4(C)[C@@]3(F)[C@@H](O)C[C@]2(C)[C@@]1(O)C(=O)CO | 21.3 µM (active)
11 | O=S1(=O)CCCC1 | inactive
12 | O=c1[nH]c(=O)c2ccccc2o1 | inactive

Assay: A CellTox Green Cytotoxicity Assay to monitor cytotoxicity in HepG2 cells - 8 hour (AID 1224890); further: nearly all actives have a fitted effect of over 45% in size
Conditions: CellTox Green fluorescence; series mostly up to 76.8 µM
Procedure, shortened: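 Cells and non-lytic dye reagent are dispensed together (600 HepG2 cells/well) and incubated 5 h before DMSO compound transfer. Kinetic fluorescence is then recorded in the same wells during 40 h at 37 C.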

Row | SMILES | Potency | cytotoxicity increase
13 | CCCCCCCC/C=C\CCCCCCCC(=O)OC[C@@H](O)[C@H]1OC[C@H](O)[C@H]1O | inactive | 
14 | COc1ccc(NS(=O)(=O)c2ccc(N)cc2)nn1 | inactive | 
15 | CC(C)CCO | inactive | 
16 | CCS(=O)(=O)CCn1c([N+](=O)[O-])cnc1C | inactive | 
17 | O=C(O)CCNC(=O)c1ccccc1 | inactive | 
18 | C=C[Si](C)(C)O[Si](C)(C)C=C | inactive | 
19 | COc1ccc(N=Nc2cc(C)c(N=Nc3ccc(S(=O)(=O)O)cc3)cc2OC)cc1 | inactive | 
20 | CCCCCCCC[Si](OCC)(OCC)OCC | inactive | 
21 | CCNC(=O)/C=C/c1cccc(Br)c1 | inactive | 
22 | C[C@H](CCC(=O)NCC(=O)O)[C@H]1CC[C@H]2[C@@H]3[C@H](O)C[C@@H]4C[C@H](O)CC[C@]4(C)[C@H]3C[C@H](O)[C@]12C | inactive | 
23 | NC(Cc1c[nH]c2ccccc12)C(=O)O (centres undefined) | inactive | 
24 | O=S(=O)(O)SSS(=O)(=O)O | inactive | 
25 | NS(=O)(=O)c1ccc(Cl)c(S(N)(=O)=O)c1 | inactive | 
26 | COC(=O)CCC(=O)O | inactive | 
27 | CC(C)COC(=O)COc1ccc(Cl)cc1Cl | inactive | 
28 | C=C(C)[C@@H]1CC[C@@H](C)C[C@@H]1O | inactive | 

Row | SMILES | Potency | cytotoxicity increase
29 | Nc1ccc(S(=O)(=O)Nc2ccccn2)cc1 | inactive | 
30 | C=CCOC(=O)c1ccc(C(=O)OCC=C)c(C(=O)OCC=C)c1 | inactive | 
31 | O=C(O)Cc1cccc(-c2cc(CCCCCCc3ccc(O[C@H]4O[C@H](CO)[C@@H](O)[C@H](O)[C@@H]4O)c(-c4cccc(CC(=O)O)c4)c3)ccc2O[C@H]2O[C@H](CO)[C@@H](O)[C@H](O)[C@@H]2O)c1 |  | 23.5% [at 0.29 µM] (inactive)
32 | O=S(=O)(O)c1cc(O)ccc1O | inactive | 
33 | CCCCCCCCCCCCCCCCCCN(C)C | inactive | 
34 | CC(=O)OCC(=O)[C@@]1(O)[C@H](OC(C)=O)C[C@H]2[C@@H]3CCC4=CC(=O)C=C[C@]4(C)[C@@]3(F)[C@@H](O)C[C@@]21C | inactive | 
35 | C=CCOCC(O)CCl (centres undefined) | inactive | 
36 | CCOC(=O)CCc1ccccc1 | inactive | 
37 | Nc1cc(C(=O)O)ccc1Cl | inactive | 
38 | c1ccccc1 | inactive | 
39 | FC(F)(F)c1ccc(Cl)cc1Cl | inactive | 
40 | CC(C)(C)c1ccc(C=O)cc1 | inactive | 
41 | O=C(O)c1ccccc1C(=O)OCc1ccccc1 | inactive | 
42 | COc1cc([N+](=O)[O-])ccc1N | inactive | 
43 | O=S1(=O)CCCC1 | inactive | 
44 | O=c1[nH]c(=O)c2ccccc2o1 | inactive | 
